Most compounds without a hit are left out; they make up all but 11% or so of the library.
NS1 function inh: blocks influenza NS1 protein function; Potency, µM (series often up to 46.1 µM), inactives show top-dose activity, positive = more growth; 0.4% of 270,000 active; AID 2326; calls by dose curve; further: actives are rising curves; nearly all actives have a fitted effect of over 50% in size
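Compounds were scored for reversing the slow growth caused by influenza A NS1 in S. cerevisiae, measured by optical density at 600 nm. Assay medium contained 2% galactose at pH 6.0; NS1-free yeast of the same strain were the positive control.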
Sm TGR inh: blocks Schistosoma mansoni thioredoxin glutathione reductase; Q962Y6; purified TGR, DTNB reduction, TNB absorbance 405 nm; Potency, µM (doses to about 114 µM), without a hit: at the highest dose activity change, negative = inhibition, usual class: inhibitors; 3% of 360,000 active; AID 485364; further: on the % scale 0 is the no-effect control and ±100 the full control effect; nearly all actives have a fitted effect of over 60% in size
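First, TGR (20 nM dispensed) and NADPH were mixed with compound. Second, a 15 min room-temperature incubation followed. Third, further NADPH and then DTNB were added to start the reaction. Finally, TNB absorbance was monitored kinetically.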
Pf growth 48h: inhibits P. falciparum growth in the first generation, 48 h | Potency, µM (top dose mostly 28.7 µM), inactives show top-dose activity change, negative = inhibition, most hits filed as inhibitors | 5.9% of 310,000 active | P. falciparum luciferase growth in erythrocytes, 48 h; further: on the % scale 0 is the no-effect control and ±100 the full control effect
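Erythrocytes infected with P. falciparum carrying an integrated firefly luciferase reporter (2% hematocrit, 0.1% parasitemia final) were exposed to compounds in RPMI 1640 with 0.5% Albumax at 37 C, 5% CO2. Growth inhibition was scored as reduced luminescence.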
Pf growth 96h: P. falciparum growth inhibition at 96 hour, primary screen for plastid delayed-death inhibitors; P. falciparum luciferase reporter growth, 96 h; Potency, µM (titrated, usually from 28.7 µM), for inactives: at the highest dose activity change, negative = inhibition, usual class: inhibitors; 6.9% of 320,000 active; further: on the % scale 0 is the no-effect control and ±100 the full control effect
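Readout is luminescence from an integrated firefly luciferase in P. falciparum. Red cells, 2% hematocrit and 0.05% parasitemia final, were cultured with compound through two parasite generations (96 hours) at 37 C, 5% CO2.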
AMA1-RON2 inh: inhibitors of Plasmodium falciparum AMA1-RON2 interaction. AlphaScreen AMA1-biotinylated RON2 peptide binding. Potency, µM (top dose mostly 58.2 µM), without a hit: at the top dose activity change, negative = inhibition, actives largely listed as inhibitors. 0.2% of 360,000 active. AID 720542;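 further: 0% = vehicle wells and -100% = peptide control; nearly all actives have a fitted effect of over 45% in size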
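AMA1 (3D7) with his tag at 25 nM final met compounds first, then biotinylated RON2 peptide at 25 nM; detection used donor plus acceptor beads, 10 µg/mL apiece, read by AlphaScreen after 30 min at room temperature.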
Starred values were filed as active, the others as inactive; i = inactive; ? = inconclusive; / = not tested or not shown; [ ] = another dose, or the depositor's remark. Unless noted, the call rests on the fitted dose curve; in most records, active means well fitted curve in the direction sought with a large enough effect; inconclusive means small, poorly fitted or top-dose-only effect, or another doubt; inactive means no such curve, though single readings can be large; an effect the other way counts as inactive or inconclusive. Potency means the concentration at half of the fitted maximal effect.

SMILES	NS1 function inh	Sm TGR inh	Pf growth 48h	Pf growth 96h	AMA1-RON2 inh
N#CC(=C=[N-])c1nc2ccccc2nc1-[n+]1cccc(NC(=O)c2ccc(F)cc2)c1	2%	-29%	?	?	/
CNC(=O)c1ccc(-c2sc3nc(N4CCOCC4)c4c(c3c2N)CC(C)(C)OC4)o1	21%	-15%	?	?	-14%
CCOC(=O)c1cnc(SCc2ccc(C)cc2)nc1N	0%	3%	70%	0.052µM*	29%
O=C(NCCC1CCCCN1S(=O)(=O)c1ccccc1)C(=O)NCc1ccc(F)cc1 (stereo not given)	/	4%	10µM*	?	0%
O=C(c1cnsn1)N1CCCC(Nc2ccc(F)c(F)c2)C1 (stereo not given)	3%	-17%	5%	99%	15%
COc1ccc(Cn2nnnc2CN2CCOCC2)cc1	-2%	0%	-4%	13µM*	-13%
CCOc1cc(NC(=S)NCC2CCCO2)c(OCC)cc1NC(=O)c1cccc(C)c1 (stereo not given)	16%	-10%	?	12µM*	-20%
COc1ccccc1N(C(=O)c1snc(C(N)=O)c1N)C(C(=O)NC1CCCC1)c1ccco1 (stereo not given)	1%	-30%	-17%	14%	11%
O=C(COC(=O)c1cc(-c2ccco2)nc2ccccc12)NCc1ccc2c(c1)OCO2	-3%	8.9µM*	-18%	-11%	-7%
O=C(CCN1C(=O)/C(=C/c2ccccc2)SC1=S)NC1CCS(=O)(=O)C1 (stereo not given)	-7%	2%	?	13µM*	-10%
O=C1NC[C@H](CCCCN2C[C@H](Cc3ccccc3)N(CCC3CCCCC3)C(=O)C2=O)N(CCc2ccc(O)cc2)C1=O	/	/	/	/	0%
Cc1ccc(C)c(NC(=O)CN2C(=O)CCc3ccccc32)c1	/	-7%	/	/	/
COc1ccc2c(c1)CCC/C2=N\NC(=O)c1ccoc1C	21%	-12%	70%	15%	19%
COCCN1CCC(CNCc2cn[nH]c2-c2ccc(C)c(C)c2)C1 (stereo not given)	-2%	-13%	?	-8%	-3%
O=C(C1CCCCC1)N1CCC(c2nc3c(nnn3Cc3ccccc3Cl)c(=O)[nH]2)CC1	0%	/	/	/	-12%
COc1ccc(C(=O)NCc2nnc(SCC(=O)NCCc3ccccc3)o2)cc1	19%	1%	28%	?	-2%
CCOC(=O)c1cc(-c2cccs2)nc2c1c(C)nn2-c1ccccn1	/	0%	-21%	?	7%
COc1ccc(-c2cc(C(=O)NNC(=O)c3csc(N4CCOCC4)n3)c3ccccc3n2)cc1OC	/	-3%	?	13µM*	133%
COc1ccc(Oc2ncnc3c2oc2ccccc23)cc1	/	4%	/	/	/
CCN(CC(=O)Nc1ccccc1SC)Cc1nc2ccccc2c(=O)[nH]1	-2%	7%	55%	-16%	105%
Cc1ccc2c(c1)c1c(n2CC(O)CNC2CCCC2)CCCC1 (stereo not given)	-3%	-7%	-53%	?	?
Cc1ccccc1C([O-])=Nc1ccc[n+](-c2nc3ccccc3nc2NS(=O)(=O)c2ccccc2)c1	1%	-9%	?	12µM*	4%
CCNC(=S)Nc1cc(OCC)c(NC(=O)c2ccco2)cc1OCC	8%	2%	-17%	251%	-3%
CSc1cccc(NC(=O)N2CCCC(CNS(=O)(=O)Cc3ccccc3)C2)c1 (stereo not given)	-4%	0%	-5%	9.3µM*	16%
COc1ccccc1Oc1c(C)oc2c(CN3CCN(CCO)CC3)c(O)ccc2c1=O	1%	-16%	22%	-5%	8%
SMILES	NS1 function inh	Sm TGR inh	Pf growth 48h	Pf growth 96h	AMA1-RON2 inh
Cc1ccc(NC(=O)CSc2nc3[nH]ncc3c(=O)[nH]2)cc1Cl	/	-1%	?	20%	10%
COc1ccc2ccc(OCC(=O)Nc3cc(C)on3)cc2c1	/	-5%	12µM*	?	-1%
O=c1c(C(c2ccccc2)c2c(O)nc3n(c2=O)CCS3)c(O)nc2n1CCS2	15%	1.8µM*	-4%	-16%	-5%
CCc1cccc(C)c1NC(=O)c1cc(-c2ccncc2)nc2ccccc12	/	5%	10µM*	9.3µM*	-8%
Cc1c(-c2ccc(Cl)cc2)c(=O)oc2c(CN3CCN(C)CC3)c(O)ccc12	/	3%	/	/	/
Cc1cccc(C)c1NC(=S)N/N=C/c1ccc(OCCC(C)C)cc1	5%	-1%	/	3.3µM*	0%
COc1ccc(-c2ccc(SCc3ccccn3)nn2)cc1OC	/	-1%	3%	2.6µM*	20%
Cc1oc(-c2cccc(F)c2)nc1CN1CCCCC1CCn1cccn1 (stereo not given)	12%	-23%	13µM*	0%	1%
O=S(=O)(Nc1ccc(Cl)cc1NS(=O)(=O)c1ccccc1)c1ccccc1	/	/	/	/	39%
OC(COc1ccccc1F)CN1CCC(Cc2ccccc2)CC1 (stereo not given)	-29%	-9%	-16%	?	2%
CC1(C)Cc2c(C#N)c(NCCO)nc(-c3ccco3)c2CO1	5%	3.5µM*	?	?	2%
c1csc(CCCN2CCCCC2)c1	/	/	/	/	-11%
Cc1ccc(-c2nnc(SCC(=O)N3CCCC3)o2)cc1	6%	1%	29%	3%	3%
CC1CCN(C2=NN3C(=N)/C(=C\c4ccc(OC(=O)c5ccco5)cc4)C(=O)N=C3S2)CC1	-20%	-9%	9%	?	106%
COc1ccc(S(=O)(=O)N2CCN(C(=S)NCCc3ccccc3)CC2)cc1	-5%	-20%	4.1µM*	?	-16%
COCCOC(=O)c1[nH]c2c(c1C)C(=O)CC(c1ccco1)C2 (stereo not given)	-41%	45µM*	?	38%	-29%
Cc1cccc(NC(=S)/N=C(\N)Nc2nc(C)c3cc(C)ccc3n2)c1	?	8%	?	?	37%
CCn1cc(/C=C(\NC(=O)c2ccc(OC)cc2)C(=O)N2CCN(C)CC2)c2ccccc21	-1%	0%	?	13µM*	-11%
Nc1cc(=O)[nH]c(SCc2nnnn2-c2ccc(Cl)cc2)n1	?	-12%	12%	0.21µM*	17%
Cc1ccccc1NC(=O)C1c2cccc[n+]2CC(=O)N1c1c(C)cccc1C (stereo not given)	6%	45µM*	48%	59%	20%
COc1ccccc1CNC(=O)C1CCN(Cc2nc(-c3cccc(Cl)c3)oc2C)CC1	-4%	5%	10µM*	i	-12%
C=CCNC(=O)c1ccccc1NS(=O)(=O)c1ccccc1	11%	6%	-7%	9.3µM*	-5%
